Screening results as filed in PubChem.
Shown are actives, neighbours in structure and some others; about 3.5% of the full set was active somewhere.
GPR151 activ: human GPR151 activation. AID 1508602. Q8TDV0. hit rate 1% among 650,000. PathHunter beta-arrestin GPR151 cells, luminescence. activation, % at 11.2 µM; in the data active = activation above about 4.9%;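 also: 0% = median of compound wells and 100% = cells with positive control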
MITF primary: blocks human microphthalmia-associated transcription factor. O75030. AlphaScreen MITF homodimerization, bead proximity signal. inhibition, % at 2.6 µM. hit rate 0.91% among 650,000. AID 1259374; in the data active = inhibition above about 50%;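 also: 0% = vehicle wells with protein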
Target sequence (O75030 whole entry, looked up): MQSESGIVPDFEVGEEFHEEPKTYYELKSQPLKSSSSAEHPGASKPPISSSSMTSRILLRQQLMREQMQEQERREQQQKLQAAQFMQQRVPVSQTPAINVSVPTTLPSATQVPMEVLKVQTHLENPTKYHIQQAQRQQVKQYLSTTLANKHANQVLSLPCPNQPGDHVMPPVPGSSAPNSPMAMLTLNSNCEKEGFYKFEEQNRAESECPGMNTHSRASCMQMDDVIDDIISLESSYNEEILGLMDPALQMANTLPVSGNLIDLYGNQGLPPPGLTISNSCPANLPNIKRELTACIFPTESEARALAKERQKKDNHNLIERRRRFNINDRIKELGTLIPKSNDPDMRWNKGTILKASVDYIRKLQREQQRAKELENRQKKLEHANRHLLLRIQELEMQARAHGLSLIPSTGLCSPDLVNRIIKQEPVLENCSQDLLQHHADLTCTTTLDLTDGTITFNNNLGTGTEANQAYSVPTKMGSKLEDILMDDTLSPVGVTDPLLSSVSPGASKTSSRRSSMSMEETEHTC
TEAD-YAP block: TEAD-YAP interaction inhibition; HEK-TIYL cells, TEAD-Gal4/YAP UAS-luciferase luminescence; inhibition, % at 9.12 µM; hit rate 1.4% among 640,000; AID 1259422; in the data active = inhibition above about 32%;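 also: 0% = median of test compound wells and 100% = reference inhibitor wells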
FBW7 act: activators of human E3 ligase FBW7 | Q969H0 | AlphaScreen FBW7–phospho-cyclin E peptide binding, activator screen | normalized activity (activation), % at 26.1 µM | hit rate 0.13% among 650,000; in the data active = normalized activity above about 1.9%;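 also: purified mutant Fbw7 with reduced substrate affinity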
GPR151 confirm: confirmation of human GPR151 activators. GPR151 PathHunter beta-arrestin cells, luminescence, 90 min; % of EA-reagent control over plate median. shares compounds with GPR151 activ. 6,700 tested, under 10 active. activation, % at 11.2 µM. AID 1508609;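 active = mean percent activation across replicates above the confirmation screen cutoff of 4.91%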
GPR119 counter: activates human GPR119 in a GPR151 counter-screen; shares compounds with GPR151 activ; GPR119 PathHunter beta-arrestin cells, luminescence, 90 min; 0 = compound-well median, 100 = enzyme-acceptor control; activation, % at 11.2 µM; hit rate 0.3% among 6,700; AID 1508611;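 active = mean percent activation in the counterscreen above 29.09%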;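 also: counterscreen on off-target GPR119 to flag nonselective hits from the GPR151 activator screen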
Starred values were filed as active, the others as inactive; · = no result given; ! = not active in a repeat.

SMILES	GPR151 activ	MITF primary	TEAD-YAP block	FBW7 act	GPR151 confirm	GPR119 counter
O=C(Nc1c(F)cccc1F)c1ccccc1Cl	-1	13	-22	0	·	·
CCSc1nnc(NC(=O)COc2ccc(Cl)cc2Cl)s1	7.2*	-8	3	0	1	4
c1ccc(-c2ncc(CNc3nc4nonc4nc3N3CCOCC3)s2)cc1	-1	3	-3	0	·	·
CCS(=O)(=O)N1CCN(Cc2ccc(OC)c(Br)c2)CC1	1	44	7	0	·	·
Cc1ccccc1NC(=O)c1nnn(CC(=O)Nc2cccc(C)c2C)c1N	0	-8	-2	0	·	·
COc1ccc(/C=C(/NC(=O)c2ccc(Br)cc2)C(=O)NCC(=O)O)cc1	-1	9	-6	0	·	·
O=C(O)CC(NC(=O)C12CC3CC(CC(C3)C1)C2)c1cccc([N+](=O)[O-])c1 (configuration not stated)	6.0*	-4	-13	0	0	0
CCCn1c(SCC(=O)Nc2ccc(Br)cc2)n[nH]c1=O	-2	-1	-10	0	·	·
COC(=O)C1=C(C)N(CC2CCCO2)C(=O)/C1=C\c1ccccc1 (configuration not stated)	-1	-4	3	0	·	·
O=c1c2cnn(CCO)c2ncn1Cc1c(F)cccc1Cl	6.6*	-13	-1	0	0	5
O=C(COc1ccc(N2CCCC2)nn1)NCc1csc(-c2cccs2)n1	0	14	-6	0	·	·
CCCCC(=O)Nc1nnc(S(=O)(=O)N(CC)c2ccc(Cl)cc2)s1	5.7*	-6	6	0	1	3
O=C(COc1ccccc1[N+](=O)[O-])Nc1cccc(Cl)c1N1CCOCC1	5.0*	-2	13	0	-1	-3
O=C(CNC1CCCC1)Nc1ccccc1N1CCCCCC1	2	18	-3	0	·	·
C/C(=N/NC(=O)c1ccc(O)c(O)c1)c1ccc(C)cc1	-1	7	-9	0	·	·
COC(=O)c1c(-c2ccco2)csc1NC(=O)Cc1ccc(Br)cc1	1	1	-14	0	·	·
CCCCCn1cnc2sc3c(c2c1=O)CCC(C)C3 (configuration not stated)	-1	6	-4	0	·	·
O=C(Nc1onc2c1CCCC2)c1ccc(F)cc1	-6	-6	-1	0	·	·
COc1cccc(NC(=O)c2ccc(NC(C)=O)cc2)c1	1	11	-23	1	·	·
N#Cc1ccc(NC(=O)COC(=O)c2ccccn2)cc1	1	9	4	-1	·	·
Nc1cccc(-c2cccc(C(=O)NC3CCN(Cc4ccccc4)CC3)n2)c1	5.3*	15	-2	0	1	-5
COc1ccc(C(=O)c2sc3nc(C)cc(-c4cccs4)c3c2N)cc1OC	6.9*	-17	-5	0	-1	9
NC(=O)c1oc2ccccc2c1NC(=O)c1cccc2ccccc12	1	23	2	0	·	·
O=C(Nc1nc(-c2cc3ccccc3o2)cs1)c1cc2ccccc2oc1=O	21*	7	0	0	-1	8
COc1cc2[nH]c(=S)nc(NCCCN3CCCCCC3)c2cc1OC	0	10	-6	1	·	·
SMILES	GPR151 activ	MITF primary	TEAD-YAP block	FBW7 act	GPR151 confirm	GPR119 counter
O=C(CCc1nnc(-c2ccsc2)o1)N1CCc2sccc2C1	5.4*	13	-10	0	0	-5
Fc1ccc(CNc2ccc3ncc(-c4ccc5c(c4)OCO5)n3n2)cc1	8.4*	12	23	0	0	4
COc1ccc(OC)c(/C=C\c2onc(C)c2[N+](=O)[O-])c1	8.9*	-17	2	0	0	-8
CC(C)C[C@@H]1NC(=O)[C@H]2CN(S(=O)(=O)c3cccc4ccccc34)CCN2C1=O	3	-1	-1	0	·	·
Cc1csc(C(=O)O)c1NC(=O)c1ccc(F)cc1	1	-1	-2	0	·	·
Cc1ccn(CCC(=O)NCC2Cc3cc(-c4cnccn4)cc(Cl)c3O2)n1 (configuration not stated)	12*	-9	-1	0	1	16
O=C1N=C(N2CCCCC2)S/C1=C\c1ccco1	-2	9	-16	0	·	·
Cc1ccc(Nc2ncnc3sc4c(c23)CCCC4)cc1	20*	17	5	0	1	-2
O=C(O)/C=C\C(=O)Nc1cccc([N+](=O)[O-])c1	2	-3	8	0	·	·
CSc1nc2sccn2c(=O)c1C(=O)NC1CCC(O)CC1 (configuration not stated)	6.8*	-5	3	0	0	9
CSCCNCc1c(C(=O)N2CCCCC2)nc2c(C)cccn12	9.0*	5	-1	0	0	3
C#C[C@]1(O)CC[C@H]2[C@@H]3CCC4=Cc5oncc5CC4(C)[C@H]3CCC21C (some centres not stated)	5.5*!	1	-15	0	1	-2
CCC(C)c1ccccc1OCC(O)CNC1CCCC1 (configuration not stated)	0	34	5	1	·	·
CCOc1ccccc1-n1c(O)c(/C=C2\C=CC=N2)c(=O)[nH]c1=O	0	13	24	0	·	·
Cc1nc2ncccn2c1-c1csc(Nc2ccccc2)n1	0	8	-4	0	·	·
CCCCCC1CCC(c2ccc(C(=O)Nc3cccc(NC(=O)c4ccc(C5CCC(CCCCC)CC5)cc4)n3)cc2)CC1 (configuration not stated)	1	-2	-8	0	·	·
O=C(NC1CCN(Cc2ccccc2)CC1)c1csc(NCc2cccnc2)n1	5.0*	4	10	0	1	-6
FC(F)(F)c1ccc(Cn2cnc3c(Nc4ccc(N5CCOCC5)cc4)nc(N4CCOCC4)nc32)cc1	2	10	-1	0	·	·
COC(=O)c1cccc(NC(=O)C2COc3ccccc3O2)c1 (configuration not stated)	5.0*	-12	-49	0	-1	-12
CC(C)(C)c1csc(NC(=O)c2cccc(F)c2)n1	3	-11	-45	0	·	·
CC(=O)N1CCOc2cc(S(=O)(=O)N3CCN(C)CC3)c(Cl)cc21	5.1*	9	-3	0	1	6
CCCCN(CC)C(=O)c1c[nH]c2ccc(S(=O)(=O)N(C)c3ccc(Cl)cc3)cc2c1=O	1	-4	-1	0	·	·
O=C(c1ccc(CN2C(=O)CCn3nccc32)cc1)N1CCOCC1	7.2*	1	-2	0	0	-9
CCN1CCC(N(Cc2ccc(F)cc2)C(=O)Nc2cc(F)ccc2F)CC1	5.1*	-5	-1	0	0	10
